Reference: the supplement of paper PMC8728848
This is one part of a sample in which the strongest signals are shown more often than they occur.

Experiments:
Experiment in all cases: glycan array binding signal (z-score within array); higher = stronger binding
Conditions in all cases: glycan notation: IUPAC condensed, linker removed
Gal(b1-4)GlcNAc6P = target: Gal(b1-4)GlcNAc6P
Outline: (§1)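 Arrays were curated from the Consortium for Functional Glycomics database, 3228 in total, and kept only where the protein sequence was available. Binding is expressed as a within-array Z-score. This score was averaged across arrays of the same protein sequence at different concentrations or buffers and across linkers, and negative values can be read as non-binding.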

Gal3S(b1-3)GalNAc = target: Gal3S(b1-3)GalNAc
Outline: as §1

Gal6S(b1-4)Glc = target: Gal6S(b1-4)Glc
Outline: as §1

[1] = target: GalNAc(b1-4)GlcNAc(b1-2)Man
Outline: as §1

Glc(b1-6)Glc = target: Glc(b1-6)Glc
Outline: as §1

[2] = target: GlcNAc(a1-4)Gal(b1-4)GlcNAc
Outline: as §1

GlcNAc(b1-3)Man = target: GlcNAc(b1-3)Man
Outline: as §1

Kdn(a2-3)Gal(b1-4)Glc = target: Kdn(a2-3)Gal(b1-4)Glc
Outline: as §1

Kdn(a2-3)Gal(b1-4)GlcNAc = target: Kdn(a2-3)Gal(b1-4)GlcNAc
Outline: as §1

[3] = target: Man(a1-2)Man(a1-3)[Man(a1-2)Man(a1-6)]Man
Outline: as §1

Man(a1-3)[Man(a1-6)]Man = target: Man(a1-3)[Man(a1-6)]Man
Outline: as §1

[4] = target: Man(a1-3)[Man(a1-6)]Man(a1-6)[Man(a1-2)Man(a1-3)]Man(b1-4)GlcNAc(b1-4)GlcNAc
Outline: as §1

MurNAc(b1-4)GlcNAc = target: MurNAc(b1-4)GlcNAc
Outline: as §1

Neu5Ac(a2-3)Gal = target: Neu5Ac(a2-3)Gal
Outline: as §1

[5] = target: Neu5Ac(a2-3)Gal(b1-3)GalNAc(b1-3)Gal(a1-4)Gal(b1-4)Glc
Outline: as §1

[6] = target: Neu5Ac(a2-3)Gal(b1-3)GlcNAc(b1-2)Man(a1-3)[GlcNAc(b1-4)][Neu5Ac(a2-3)Gal(b1-3)GlcNAc(b1-2)Man(a1-6)]Man(b1-4)GlcNAc(b1-4)GlcNAc
Outline: as §1

[7] = target: Neu5Ac(a2-3)Gal(b1-4)GlcNAc(b1-3)Gal
Outline: as §1

[8] = target: Neu5Ac(a2-3)Gal(b1-4)GlcNAc(b1-3)Gal(b1-4)GlcNAc(b1-3)Gal(b1-4)GlcNAc(b1-2)Man(a1-3)[Neu5Ac(a2-3)Gal(b1-4)GlcNAc(b1-3)Gal(b1-4)GlcNAc(b1-3)Gal(b1-4)GlcNAc(b1-2)Man(a1-6)]GalNAc
Outline: as §1

[9] = target: Neu5Ac(a2-3)Gal(b1-4)[Fuc(a1-3)]GlcNAc(b1-3)GalNAc
Outline: as §1

[10] = target: Neu5Ac(a2-3)[GalNAc(b1-4)]Gal(b1-4)Glc
Outline: as §1

[11] = target: Neu5Ac(a2-6)Gal(b1-4)GlcNAc(b1-2)Man(a1-3)[Neu5Ac(a2-6)Gal(b1-4)GlcNAc(b1-2)Man(a1-6)]Man(b1-4)GlcNAc(b1-4)GlcNAc
Outline: as §1

[12] = target: Neu5Ac(a2-6)Gal(b1-4)GlcNAc(b1-3)Gal(b1-4)GlcNAc(b1-3)[Neu5Ac(a2-6)Gal(b1-4)GlcNAc(b1-3)Gal(b1-4)GlcNAc(b1-6)]GalNAc
Outline: as §1

[13] = target: Neu5Ac(a2-6)Gal(b1-4)GlcNAc(b1-3)[Neu5Ac(a2-6)Gal(b1-4)GlcNAc(b1-6)]GalNAc
Outline: as §1

[14] = target: Neu5Ac(a2-6)GalNAc(b1-4)GlcNAc6S
Outline: as §1

[15] = target: Neu5Ac(a2-6)GlcNAc(b1-4)GlcNAc(b1-4)GlcNAc
Outline: as §1

[16] = target: Neu5Ac(a2-8)Neu5Ac(a2-3)Gal(b1-4)Glc
Outline: as §1

[17] = target: Neu5Ac(a2-8)Neu5Ac(a2-3)Gal(b1-4)GlcNAc
Outline: as §1

[18] = target: Neu5Ac(a2-8)Neu5Ac(a2-8)Neu5Ac(a2-3)Gal(b1-4)Glc
Outline: as §1

[19] = target: Neu5Gc(a2-3)Gal(b1-4)GlcNAc
Outline: as §1

B1: CPA (Cicer arietinum) (protein)
chain: MAFSYLNLVLVTLTTLFFLQTTKVKSQKSVSFHITNFTISRPSITLQGTAEFLPNVLLLNDIEHPVFVVGRALYSKPITLWNNKTGKVASFVTSFTFDVQDLKKTVPGHGLVFFLAPSGSEIPFSSDGGNLGVVDGKNAFNRFVGVEFDNFVNSWDPKYSHVGINVNSLISTKTVKWNRVSGELVKVSIVYDSVSTTLTVIVTYKNGQISILSQLVDLKAVLPDTVNIGFSASTTLVSPRQLHNIHSWSFTSTFET
glycan array binding signal (z-score) (Gal(b1-4)GlcNAc6P): 5.14
glycan array binding signal (z-score) (Gal3S(b1-3)GalNAc): -0.183
glycan array binding signal (z-score) (Gal6S(b1-4)Glc): 0.138
glycan array binding signal (z-score) [1]: 1.55
glycan array binding signal (z-score) (Glc(b1-6)Glc): -0.614
glycan array binding signal (z-score) [2]: 2.25
glycan array binding signal (z-score) (GlcNAc(b1-3)Man): -0.558
glycan array binding signal (z-score) (Kdn(a2-3)Gal(b1-4)Glc): -0.762
glycan array binding signal (z-score) (Kdn(a2-3)Gal(b1-4)GlcNAc): -0.585
glycan array binding signal (z-score) [3]: -0.461
glycan array binding signal (z-score) (Man(a1-3)[Man(a1-6)]Man): -0.635
glycan array binding signal (z-score) [4]: 4.19
glycan array binding signal (z-score) (MurNAc(b1-4)GlcNAc): 0.406
glycan array binding signal (z-score) (Neu5Ac(a2-3)Gal): -0.529
glycan array binding signal (z-score) [5]: -0.601
glycan array binding signal (z-score) [6]: -0.065
glycan array binding signal (z-score) [7]: -0.66
glycan array binding signal (z-score) [8]: 6.81
glycan array binding signal (z-score) [9]: -0.322
glycan array binding signal (z-score) [10]: -0.34
glycan array binding signal (z-score) [11]: -0.503
glycan array binding signal (z-score) [12]: 3.34
glycan array binding signal (z-score) [13]: -0.588
glycan array binding signal (z-score) [14]: -0.452
glycan array binding signal (z-score) [15]: 2.61
glycan array binding signal (z-score) [16]: -0.501
glycan array binding signal (z-score) [17]: -0.647
glycan array binding signal (z-score) [18]: -0.579
glycan array binding signal (z-score) [19]: -0.402
